Lamin A splicing = changes lamin A minigene splicing in HeLa cells; HeLa LMNA splicing GFP/RFP minigene ratio, 48 h; Potency, µM (top dose mostly 46.1 µM), for inactives: at the highest dose ratio change, negative = inhibition, most hits filed as inhibitors; hit rate 0.01% among 200,000; active = well fitted inhibition curve with a large enough effect in the signal ratio, with a control signal flat, not every such curve was filed as active; inconclusive = small, poorly fitted or top-dose-only effect, or effect the other way, or a change in a side signal; the % refers to the signal ratio; also: potency is read from the fitted curve at half-maximal effect
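S3 HeLa stable clones carrying a lamin A-EGFP splicing minigene plus DsRed2 were seeded at 600 cells/well in Opti-MEM with 2% FBS, pin-dosed and incubated 48 h at 37°C. Acumen cytometry (488 nm) gave the GFP/RFP total-intensity ratio.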
PNC inhibitor = inhibitors of perinucleolar compartment assembly | PC3M PTB-GFP, PNC prevalence imaging, 16 h; hits give low values | activity change (PNC), negative = inhibition, % at 10 µM | hit rate 3.1% among 140,000 | AID 2417;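 active = readout at or below -70, meaning at least 70% loss of cells showing the perinucleolar compartment, a nuclear body marking cancer cells; inconclusive = readout between -30 and a set limit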;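 also: plate controls were DMSO wells for no effect and camptothecin positive control wells for full effect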
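Compounds are pinned in duplicate onto adhered PC3M cells stably expressing GFP-tagged PTB and incubated 16 h at 37 C. Cells are then fixed, nuclei stained with Hoechst, and PNC-positive cells counted.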
HPGD inh = HPGD (human) dehydrogenase inhibition. AID 894. Potency, µM, for inactives: top-dose activity change, negative = inhibition, usual class: inhibitors. P15428. purified HPGD, NADH fluorescence kinetic, PGE2 substrate. hit rate 4.3% among 150,000; also: potency is read from the fitted curve at half-maximal effect
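20 nM HPGD preincubated 15 min at room temperature with compound in 50 mM Tris-HCl pH 8, 0.01% Tween 20. Started with 1 mM NAD+ and 30 uM prostaglandin E2; NADH fluorescence (360/450 nm) read 5 times over 30-s intervals, last minus first.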
ALDH1A1 block = ALDH1A1 (human) enzyme inhibition | Potency, µM (doses to about 75.3 µM), for inactives: at the highest dose activity, negative = inhibition, actives largely listed as inhibitors | P00352 | Purified ALDH1A1, NADH fluorescence, propionaldehyde substrate | hit rate 7.3% among 220,000;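 also: potency is read from the fitted curve at half-maximal effect; plate controls were no enzyme wells and a reference inhibitor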
Target sequence (P00352 whole entry, looked up): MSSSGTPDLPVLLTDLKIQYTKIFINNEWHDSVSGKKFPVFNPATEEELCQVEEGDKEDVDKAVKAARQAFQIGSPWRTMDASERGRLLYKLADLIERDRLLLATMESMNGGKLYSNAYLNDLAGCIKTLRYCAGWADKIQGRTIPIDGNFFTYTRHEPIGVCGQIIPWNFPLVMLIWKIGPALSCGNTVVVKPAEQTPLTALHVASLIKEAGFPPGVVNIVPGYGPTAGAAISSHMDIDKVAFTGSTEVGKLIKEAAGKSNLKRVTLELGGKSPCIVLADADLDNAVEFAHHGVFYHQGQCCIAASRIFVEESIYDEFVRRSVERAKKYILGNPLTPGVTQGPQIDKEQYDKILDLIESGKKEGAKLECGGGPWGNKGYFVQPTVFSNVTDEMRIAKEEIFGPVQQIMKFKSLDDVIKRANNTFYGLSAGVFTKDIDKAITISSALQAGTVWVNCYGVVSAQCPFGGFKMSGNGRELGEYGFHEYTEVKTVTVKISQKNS
ALOX12 inhib = blocks human 12-lipoxygenase activity | P18054 | purified 12-hLO, xylenol orange hydroperoxide absorbance | Potency, µM (highest dose often 57.1 µM), for the others: at the top dose activity change, negative = inhibition, actives largely listed as inhibitors | hit rate 0.12% among 150,000; active = well fitted inhibition curve with a large enough effect; inconclusive = small, poorly fitted or top-dose-only effect; also: potency is read from the fitted curve at half-maximal effect; nearly all actives have a fitted effect of over 55% in size
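Purified human 12hLO (150 nM), preincubated 15 min with compound, then 40 uM arachidonic acid for 30 min, room temperature, Hepes pH 7.0 with 0.01% Triton X-100. Hydroperoxide detected by ferrous iron/xylenol orange; 573/405 nm absorbance ratio gives reaction progress.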
The depositor's hits bear a star; ? = inconclusive; · = no result shown; [ ] = remark or other dose. An excerpt weighted towards active compounds, which were near 10% of everything screened. Unless noted, calls follow the shape of the dose curve; as a rule, active = well fitted inhibition curve with a large enough effect (not every such curve was filed as active); inconclusive = small, poorly fitted or top-dose-only effect, or another doubt; inactive = no such curve, though single readings can be large or run the other way. Unless noted, % is scaled to controls: 0 for no effect and ±100 for the full control effect.

SMILES	Lamin A splicing	PNC inhibitor	HPGD inh	ALDH1A1 block	ALOX12 inhib
Oc1ccc(-c2cn3c(n2)SCC3)cc1O	4%	-16	2.2µM*	6.3µM*	-14%
CC(=O)c1ccc(Oc2ccc(C(C)=O)cc2)cc1	-2%	137	?	9%	-1%
O=C(CN1CCC(NC(=O)c2ccco2)CC1)Nc1cccc2ccccc12	-7%	-100*	-7%	12%	3%
O=C(COC(=O)C1CC1)c1c[nH]c2ccccc12	-17%	-80*	-7%	-14%	-3%
CC(=O)OCCCNc1cc(SCc2ccco2)c2nonc2c1[N+](=O)[O-]	-24%	32	7.9µM*	7.9µM*	-10%
COc1cc(C(C)=O)ccc1Oc1ncnc2c1cnn2-c1ccc(F)cc1	-19%	?	16µM*	-9%	2%
O=C(O)c1c(Cl)c(Cl)c(Cl)c(Cl)c1C(=O)Nc1ccc2cn[nH]c2c1	·	·	-8%	9%[13.5 µM]	0%[11.4 µM]
S=C(NCCc1ccccc1)N1CCN(Cc2ccccc2)CC1	-16%	29	2%	7.9µM*	-7%
CCOC(=O)c1c(S(=O)(=O)N2CCC(C(=O)Nc3cccc(C)n3)CC2)c(C)n(C)c1C	5%[46 µM]	·	·	·	·
COC1=C(OC)C(=O)c2ccccc2C1=O	?	·	?	14µM*	-3%
CC(C)=CCC/C(C)=C/CO/N=C1/C[C@@H](O)[C@@H](O)[C@@H]2[C@H]3C(=O)N(c4ccc(F)cc4F)C(=O)[C@@H]3CC[C@@H]12	·	·	·	-4%[13.5 µM]	·
CC(NC(=O)c1ccc(N(C)C)cc1)C(c1cccs1)N1CCN(C)CC1 (stereo unspecified)	1%	?	2%	3%	2%
COC(CNC(=O)c1ccc2c(c1)ncn2-c1ccc(F)c(F)c1)OC	·	·	·	1%	·
CCOC(=O)c1sc(NC(=O)OC)c(C(=O)OC)c1C	·	·	·	2%	·
CCN(CC)c1nc2ccccc2c(N)c1-c1ccccc1	-18%	-9	?	14µM*	-9%
NCC1CCC(N)C(O[C@@H]2C(O)[C@H](O[C@H]3OC(CO)C(O)C(N)C3O)[C@@H](N)C[C@H]2N)O1 (stereo partly specified)	?	·	-4%	-5%	0%
O=C(Nc1ccccc1C(=O)N/N=C/c1ccc(F)cc1)c1ccccc1Br	0%	-114*	-18%	?	1%
Cc1cc(C)nc(N(C#N)CN2C(=O)c3ccccc3C2=O)n1	6%	-4	?	25µM*	-5%
Cc1cc(C)c(C(N)=O)c(Nc2ccc3c(c2)OCCO3)n1	1%	-100*	-13%	-4%	1%
CN(Cc1ccc(OC(F)F)cc1)C(=O)c1ccc2nccnc2c1	3%	?	-10%	7%	-1%
CCOc1ccc(N/C=C/C(=O)c2ccc3ccccc3c2)c([N+](=O)[O-])c1	-9%	33	-3%	-1%	4%
Cc1ccc(CNS(=O)(=O)c2c(C(=O)N3CCC(C)CC3)c(C)n(C)c2C)cc1	-4%[46 µM]	·	·	·	·
COc1ccc2sc(NC(=O)CC(C)C)nc2c1	21%	24	-24%	25µM*	-15%
COC(=O)c1ccc(O)cc1	10%	·	3%	-6%	1%[0.00818 µM]
O=C(CC1COc2ccccc2O1)NCCc1ccccc1 (stereo unspecified)	-9%	50	7.1µM*	-15%	-7%
SMILES	Lamin A splicing	PNC inhibitor	HPGD inh	ALDH1A1 block	ALOX12 inhib
Cc1cc(C(=O)COC(=O)c2ccc[nH]c2=O)c(C)n1-c1ccc(Br)cc1	-17%	?	-12%	-3%	-1%
O=C1CC[C@H](NC(=O)c2ccccc2)C(=O)N1	·	·	-11%	10%[13.5 µM]	-4%[11.4 µM]
Cc1cccc(C)c1OCCCCCNCCO	-9%	14	-12%	20µM*	8%
NCCC[C@@H](CC(=O)N[C@@H]1CCCC[C@H]1C(=O)N[C@H](CC(=O)N[C@@H](CCC(=O)O)CC(=O)O)Cc1ccccc1)NC(=O)C[C@H](CO)NC(=O)[C@@H]1CNCC[C@H]1N	·	·	-6%	-8%	2%
Clc1cccc(C=NC=Nc2cccc(Cl)c2)c1	·	·	-2%	9%	1%
COCCN1C(=O)N[C@@H](c2cccs2)C(C(C)=O)=C1C	-6%[9.22 µM]	·	-6%	14%[13.5 µM]	5%[11.4 µM]
COc1cc2c(cc1OC)-c1nnc(C)n1C(C)(C)C2	?	11	-7%	-2%	-4%
CCOc1cc(/C=N/NC(=O)CSc2nncn2C)ccc1OCc1ccccc1	?	-96*	-18%	-6%	3%
Clc1ccccc1-c1nnc2sc(-c3ccncc3)nn12	-2%	-9	-17%	-5%	-2%
CCCSc1cc(NCCOC(C)=O)c([N+](=O)[O-])c2nonc12	-11%	11	-26%	6%	0%
O=C(CSc1nnc(CNc2ccccc2)o1)N1CCCc2ccccc21	-3%	?	-5%	8.9µM*	-4%
Cc1cc(Br)c(OCC(=O)NN)c2c1CCC2	·	·	·	2µM*	·
COc1ccc(S(=O)(=O)NCCSCc2ccco2)cc1	4%	?	-16%	2.8µM*	-14%
Cc1cc[n+](-c2nc([O-])sc2/C=N/Nc2ccc([N+](=O)[O-])cc2)cc1	-1%	24	-16%	14µM*	-23%
C=CCOC(=O)C1=C(C)NC(=O)NC1/C=C/c1ccccc1 (stereo unspecified)	-1%	-13	-4%	-1%	0%
Cc1cc(/C=C2/NC(=O)N(c3ccccc3)C2=O)c(C)n1-c1cccnc1	-7%	-12	-18%	4.5µM*	-3%
Cc1ccc(S(=O)(=O)N2CCCC(C(=O)NCc3ccccn3)C2)cc1 (stereo unspecified)	-11%	?	-19%	3%	0%
COc1cc(CN2CCNC(=O)C2CC(=O)N2CCc3ccccc3C2)cc(OC)c1 (stereo unspecified)	·	·	·	25µM*	·
COC(=O)c1ccsc1NC(=O)CN1CCN(Cc2ccc3c(c2)OCO3)CC1	7%	?	0%	14%	1%
O=C(O)c1cc(O)c2c(c1)[C@H]([C@H]1c3cc(C(=O)O)cc(O)c3C(=O)c3c(O[C@@H]4OC(CO)C(O)C(O)C4O)cccc31)c1cccc(O[C@@H]3OC(CO)C(O)C(O)C3O)c1C2=O (stereo partly specified)	?	·	7.9µM*	-10%	-3%
Nc1nc(=O)n(C2OC(CO)C(O)C2O)cc1Cl (stereo unspecified)	?	·	-5%	5%	-1%
COc1ccccc1C1CC(=O)NC(SCC(=O)Nc2ccccc2)=C1C#N (stereo unspecified)	-1%	41	-8%	?	-6%
C=CCN1C(=O)CSc2ccc(C(=O)NCc3ccco3)cc21	5%	12	-15%	22µM*	-4%
Cn1c(=S)[nH]c2scc(-c3cccs3)c2c1=O	?	·	·	22µM*	·
COC(=O)CSc1nnc([C@H](Cc2ccccc2)NC(=O)OC(C)(C)C)o1	-1%	68	-5%	-5%	-5%
CNc1ccc(Br)cc(C(=O)/C=C/c2cccc(OC)c2OC)c1=O	?	-22	14µM*	16µM*	-21%
Cc1ccc(/C=N/N2CCN(Cc3ccc(Cl)cc3)CC2)o1	7%	-24	-35%	7.9µM*	-24%
